SMILES strings stand for the structures. A number with no mark means an inactive call. Results filed as inconclusive are left out. Calls of active or inactive are those of the source.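 How the source made its calls, unless noted: active means inhibition over a set limit, the all-compound mean plus 3 SD, in both replicate runs; inconclusive means over that limit in just one replicate run; inactive means at or under that limit in both runs.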

One assay in a line: viability of HCT116 without oncogenic beta-catenin – human colon tumor cells, pilot screen (AID 823;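 active means cell viability at or below a set limit in both duplicate runs, the limit being the all-compound median minus 4 SD, cut at about 23% in these data, passing the limit was not always enough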;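 further: 0% = wells killed by 20 µM Hyamine and 100% = untreated DMSO cell wells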). The settings on record: HCT116 beta-catenin knockout viability, CellTiter-Glo, 60 h; at 10 µM; stronger effect = lower value. In general terms: ATP-based viability assays read luminescence as a measure of living cells.
For `O=C(N1CCOCC1)N1CCN(c2ccccc2F)CC1`, the viability is 97.9%.
Still for that read-out and setting: then `CCCc1cc(=O)oc2cc3occ(C)c3cc12`, with 93.6%.
`COc1ccccc1N1CCN(c2cc(=O)n(-c3ccc(Cl)cc3)c(=O)[nH]2)CC1`: the viability was 84.4%.
On the same count and under the same terms, to `COc1ccc(OC)c(S(=O)(=O)NCc2cn3c(C)csc3n2)c1` belongs 103%; to `CCOc1ccc(OCC)c(S(=O)(=O)NCc2ccc3c(c2)OCO3)c1`, 95.1%; to `COc1cccc(C2NC(CCSC)(C(=O)O)C3C(=O)N(C(C)C)C(=O)C23)c1O` (configuration not stated), 95%.
On the same count and under the same terms, to `Cn1c(NC(=O)c2cc(Cl)ccc2Cl)cc(=O)n(C)c1=O` belongs 99.9%.

A further assay in a line: viability of PTEN-null HCT116 cells – cell-based, HCT116 clonal line, CellTiter-Glo, pilot screen (AID 824;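 active means viability at or below 27.92% in each of two runs, the all-compound median minus 4 SD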;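 further: 0% = 20 µM Hyamine control and 100% = vehicle cell control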). The settings on record: HCT116 PTEN-deleted viability, 60 h, at 10 µM, stronger effect = lower value.
For the molecule `CCCC(=O)Nc1nc2c(OC)ccc(OC)c2s1`, the viability is 90.3%.
Still for that read-out and setting: to `COc1ccc(N(CC(=O)NCc2ccccc2OC)S(=O)(=O)c2c(C)nn(C)c2C)cc1` belongs 95.6%; to `O=C(c1ccc(CS(=O)(=O)c2ccc(Br)cc2)o1)N1CCN(c2ncccn2)CC1`, 96%.
Still for that read-out and setting: to `COc1ccc(C2C(C(=O)Nc3cc(C)on3)c3ccccc3C(=O)N2C)cc1OC` (configuration not stated) belongs 99.4%; to `O=C(O)CC1Sc2ccccc2NC1=O` (configuration not stated), 96%.
Regarding `C=CCNc1nc2c(c(=O)[nH]c(=O)n2C)n1Cc1cccc(C)c1`, the viability was 87.5%.
The same measure, in the same setting: then `CCOC(=O)C1=C(C)S/C(=C\N(C)C)C1=O`, with 90.3%; and `COc1cccc(NC(=O)CSc2ncnc3c2oc2ccccc23)c1`, with 87.3%; and `CCCCCCNC(=O)C(C(=O)OCC)C1CCCCC1` (configuration not stated), with 82.2%.
As for `COc1ccc(-c2cc3ccccc3n2CC(O)CN2CCN(CCO)CC2)cc1` (configuration not stated), the viability was 86%.
On to `CC(=O)c1c(Nc2ccc3c(c2)OCCO3)oc(C)cc1=O`, for which the viability is 100%.
Same read-out and setting: to `COc1ccc(-c2noc(CN3CCN(c4ccccc4)CC3)n2)cc1` belongs 88.4%.
As for `O=C1CSC(=S)N1Cc1cccnc1`, the viability is 9.45% (active).
Same read-out and setting: then `COc1ccc(NC(=O)C2CCCN2S(=O)(=O)c2ccc(F)cc2)cc1` (configuration not stated), with 99.2%; and `CCCCCCn1c(CN2CCN(CCO)CC2)nc2c1c(=O)n(C)c(=O)n2C`, with 89.4%; and `Cc1nn(-c2ccccc2)c2sc(C(=O)n3cccn3)cc12`, with 92.4%.
Regarding `Cc1cc(NC(=O)CSc2ccc3nnc(-c4ccccn4)n3n2)no1`, the viability was 90.4%.
On to `COc1cccc(C2CC(c3ccc(Cl)cc3)n3nc(N)nc3N2)c1` (configuration not stated), for which the viability is 91.1%.
Still for that read-out and setting: then `CC(=O)c1c(C)oc(C)c1CSCc1ccc(C(=O)O)o1`, with 97.9%; and `CC(=O)Nc1ccc(S(=O)(=O)c2ccc(N)cc2)cc1N`, with 98.8%.
Same read-out and setting: then `COC(=O)C1C2C=CC3(CN(C(C)C)C(=O)C13)O2` (configuration not stated), with 102%; and `CC(c1ccc(Br)cc1)N1CC23C=CC(O2)C(C(=O)O)C3C1=O` (configuration not stated), with 99.7%.
As for `CC(C)C(NS(=O)(=O)c1ccc2c3c(cccc13)C(=O)N2)C(=O)O` (configuration not stated), the viability is 93.6%.
For `CC1=C(C(=O)OCc2ccc3c(c2)OCO3)C(c2ccc(Cl)cc2)NC(=O)N1` (configuration not stated), the viability is 22.3% (active).
On the same count and under the same terms, then `CCOc1ccc2[nH]c(C)c(CN3CCOCC3)c(=O)c2c1`, with 99%; and `CC(NC(=O)CSc1ncnc2nc[nH]c12)c1ccccc1` (configuration not stated), with 96%.
Still for that read-out and setting: then `CCOc1ccc(N=Cc2c(O)cc(C)oc2=O)cc1`, with 101%; and `O=C(OCN1C(=O)c2ccccc2C1=O)c1ccco1`, with 93.3%.
Take `O=C(Nc1cccnc1)c1cc(-c2ccc(Br)cc2)on1`: the viability was 95.9%.
The same measure, in the same setting: then `CN1CCN(c2ccccc2NC(=O)C(Cc2ccccc2)n2cccc2)CC1` (configuration not stated), with 59.3%.
On to `COc1ccc(NC(=O)C2CCN(S(=O)(=O)c3cccc4cccnc34)CC2)cc1OC`, for which the viability is 96.6%.
The same measure, in the same setting: to `CCn1cc(C(=O)NCCCN2CCC(C)CC2)c2cc(OC)c(OC)cc2c1=O` belongs 92%; to `COc1ccccc1NC(=O)C1C2C=CC3(CN(Cc4cccnc4)C(=O)C13)O2` (configuration not stated), 103%.
Still for that read-out and setting: then `O=C(N1CCOCC1)N1CCN(c2ccccc2F)CC1`, with 99.7%.
As to `CCCc1cc(=O)oc2cc3occ(C)c3cc12`, the viability is 97.6%.
Take `COc1ccccc1N1CCN(c2cc(=O)n(-c3ccc(Cl)cc3)c(=O)[nH]2)CC1`: the viability was 77.7%.
Same read-out and setting: then `COc1ccc(OC)c(S(=O)(=O)NCc2cn3c(C)csc3n2)c1`, with 96.5%; and `CCOc1ccc(OCC)c(S(=O)(=O)NCc2ccc3c(c2)OCO3)c1`, with 96.5%.
Same read-out and setting: then `COc1cccc(C2NC(CCSC)(C(=O)O)C3C(=O)N(C(C)C)C(=O)C23)c1O` (configuration not stated), with 97.2%; and `Cn1c(NC(=O)c2cc(Cl)ccc2Cl)cc(=O)n(C)c1=O`, with 94.7%.

The nature of a further assay: RAM pathway blockade in budding yeast – dse1pr::URA3 reporter, 5-FOA selection, pilot screen (AID 869).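 Further: 0% = DMSO wells with no growth and 100% = 10 µM 1-NA-PP1 with full growth; RAM network block rescues cells from 5-FOA so hits raise OD615 growth.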 The settings on record: S. cerevisiae dse1pr::URA3 5-FOA growth, OD615, 2 d; at 10 µM; stronger effect = higher value; strain carries analog-sensitive mutant Cbk1 kinase.
Consider `CCCC(=O)Nc1nc2c(OC)ccc(OC)c2s1`, for which the inhibition is 2.33%.
In the case of `COc1ccc(N(CC(=O)NCc2ccccc2OC)S(=O)(=O)c2c(C)nn(C)c2C)cc1`, the inhibition is 0.135%.
The same measure, in the same setting: then `O=C(c1ccc(CS(=O)(=O)c2ccc(Br)cc2)o1)N1CCN(c2ncccn2)CC1`, with 1.94%; and `COc1ccc(C2C(C(=O)Nc3cc(C)on3)c3ccccc3C(=O)N2C)cc1OC` (configuration not stated), with 1.24%.
Still for that read-out and setting: then `O=C(O)CC1Sc2ccccc2NC1=O` (configuration not stated), with 1.49%; and `C=CCNc1nc2c(c(=O)[nH]c(=O)n2C)n1Cc1cccc(C)c1`, with 2.04%; and `CCOC(=O)C1=C(C)S/C(=C\N(C)C)C1=O`, with -0.055%.
Still for that read-out and setting: to `COc1cccc(NC(=O)CSc2ncnc3c2oc2ccccc23)c1` belongs 2.46%.
With `CCCCCCNC(=O)C(C(=O)OCC)C1CCCCC1` (configuration not stated), the inhibition was 0.15%.
On the same count and under the same terms, to `COc1ccc(-c2cc3ccccc3n2CC(O)CN2CCN(CCO)CC2)cc1` (configuration not stated) belongs 0.72%; to `CC(=O)c1c(Nc2ccc3c(c2)OCCO3)oc(C)cc1=O`, 0.68%.
As to `COc1ccc(-c2noc(CN3CCN(c4ccccc4)CC3)n2)cc1`, the inhibition is 1%.
The same measure, in the same setting: then `O=C1CSC(=S)N1Cc1cccnc1`, with 0.82%; and `COc1ccc(NC(=O)C2CCCN2S(=O)(=O)c2ccc(F)cc2)cc1` (configuration not stated), with 1.87%.
Same read-out and setting: then `CCCCCCn1c(CN2CCN(CCO)CC2)nc2c1c(=O)n(C)c(=O)n2C`, with 2.5%.
Same read-out and setting: to `Cc1nn(-c2ccccc2)c2sc(C(=O)n3cccn3)cc12` belongs 2.99%; to `Cc1cc(NC(=O)CSc2ccc3nnc(-c4ccccn4)n3n2)no1`, 0.535%.
Turning to `COc1cccc(C2CC(c3ccc(Cl)cc3)n3nc(N)nc3N2)c1` (configuration not stated), the inhibition is 1.63%.
Same read-out and setting: then `CC(=O)c1c(C)oc(C)c1CSCc1ccc(C(=O)O)o1`, with 0.665%; and `CC(=O)Nc1ccc(S(=O)(=O)c2ccc(N)cc2)cc1N`, with 2.1%.
The same measure, in the same setting: to `COC(=O)C1C2C=CC3(CN(C(C)C)C(=O)C13)O2` (configuration not stated) belongs -0.215%; to `CC(c1ccc(Br)cc1)N1CC23C=CC(O2)C(C(=O)O)C3C1=O` (configuration not stated), 1.27%.
Consider `CC(C)C(NS(=O)(=O)c1ccc2c3c(cccc13)C(=O)N2)C(=O)O` (configuration not stated), for which the inhibition is 1.71%.
Same read-out and setting: then `CC1=C(C(=O)OCc2ccc3c(c2)OCO3)C(c2ccc(Cl)cc2)NC(=O)N1` (configuration not stated), with 1.32%.
In the case of `CCOc1ccc2[nH]c(C)c(CN3CCOCC3)c(=O)c2c1`, the inhibition was 1.96%.
Still for that read-out and setting: then `CC(NC(=O)CSc1ncnc2nc[nH]c12)c1ccccc1` (configuration not stated), with 0.755%.
The same measure, in the same setting: to `CCOc1ccc(N=Cc2c(O)cc(C)oc2=O)cc1` belongs 1.21%.
The same measure, in the same setting: then `O=C(OCN1C(=O)c2ccccc2C1=O)c1ccco1`, with 3.23%; and `O=C(Nc1cccnc1)c1cc(-c2ccc(Br)cc2)on1`, with 0.76%; and `CN1CCN(c2ccccc2NC(=O)C(Cc2ccccc2)n2cccc2)CC1` (configuration not stated), with 2.68%.
For `COc1ccc(NC(=O)C2CCN(S(=O)(=O)c3cccc4cccnc34)CC2)cc1OC`, the inhibition is 1.41%.
The same measure, in the same setting: to `CCn1cc(C(=O)NCCCN2CCC(C)CC2)c2cc(OC)c(OC)cc2c1=O` belongs 1.77%; to `COc1ccccc1NC(=O)C1C2C=CC3(CN(Cc4cccnc4)C(=O)C13)O2` (configuration not stated), -0.25%; to `O=C(N1CCOCC1)N1CCN(c2ccccc2F)CC1`, 0.325%.
As for `CCCc1cc(=O)oc2cc3occ(C)c3cc12`, the inhibition was 1.23%.
`COc1ccccc1N1CCN(c2cc(=O)n(-c3ccc(Cl)cc3)c(=O)[nH]2)CC1`: the inhibition was 1.07%.
Still for that read-out and setting: then `COc1ccc(OC)c(S(=O)(=O)NCc2cn3c(C)csc3n2)c1`, with 0.045%.
Same read-out and setting: then `CCOc1ccc(OCC)c(S(=O)(=O)NCc2ccc3c(c2)OCO3)c1`, with 1.52%; and `COc1cccc(C2NC(CCSC)(C(=O)O)C3C(=O)N(C(C)C)C(=O)C23)c1O` (configuration not stated), with 1.93%; and `Cn1c(NC(=O)c2cc(Cl)ccc2Cl)cc(=O)n(C)c1=O`, with 1.17%.

What is called viability is a read-out of living cells in per cent, often relative to untreated cells. The inhibition is the change of the read-out against control, counted positive when it falls.

For the origin of these results see PubChem BioAssay.
